Laboratory results published in publication PMC4336329 (PLoS ONE, 2015).
Hit rate of the full screen: of about 310,000 compounds, about 14,000 (4.5%) showed an effect of 50% or more. Effects have a minus sign here. Shown is part of a subset that was picked to be rich in strong results.

target: human ether-à-go-go-related gene (hERG) potassium channel (human, UniProt Q12809); assay: primary screen, population patch clamp on CHO cells stably expressing hERG; higher = less effect of the substance
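Note: peak tail current of the secondary pulse compared with the same well before compound.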

Chain of human ether-à-go-go-related gene (hERG) potassium channel (Q12809 whole entry, looked up): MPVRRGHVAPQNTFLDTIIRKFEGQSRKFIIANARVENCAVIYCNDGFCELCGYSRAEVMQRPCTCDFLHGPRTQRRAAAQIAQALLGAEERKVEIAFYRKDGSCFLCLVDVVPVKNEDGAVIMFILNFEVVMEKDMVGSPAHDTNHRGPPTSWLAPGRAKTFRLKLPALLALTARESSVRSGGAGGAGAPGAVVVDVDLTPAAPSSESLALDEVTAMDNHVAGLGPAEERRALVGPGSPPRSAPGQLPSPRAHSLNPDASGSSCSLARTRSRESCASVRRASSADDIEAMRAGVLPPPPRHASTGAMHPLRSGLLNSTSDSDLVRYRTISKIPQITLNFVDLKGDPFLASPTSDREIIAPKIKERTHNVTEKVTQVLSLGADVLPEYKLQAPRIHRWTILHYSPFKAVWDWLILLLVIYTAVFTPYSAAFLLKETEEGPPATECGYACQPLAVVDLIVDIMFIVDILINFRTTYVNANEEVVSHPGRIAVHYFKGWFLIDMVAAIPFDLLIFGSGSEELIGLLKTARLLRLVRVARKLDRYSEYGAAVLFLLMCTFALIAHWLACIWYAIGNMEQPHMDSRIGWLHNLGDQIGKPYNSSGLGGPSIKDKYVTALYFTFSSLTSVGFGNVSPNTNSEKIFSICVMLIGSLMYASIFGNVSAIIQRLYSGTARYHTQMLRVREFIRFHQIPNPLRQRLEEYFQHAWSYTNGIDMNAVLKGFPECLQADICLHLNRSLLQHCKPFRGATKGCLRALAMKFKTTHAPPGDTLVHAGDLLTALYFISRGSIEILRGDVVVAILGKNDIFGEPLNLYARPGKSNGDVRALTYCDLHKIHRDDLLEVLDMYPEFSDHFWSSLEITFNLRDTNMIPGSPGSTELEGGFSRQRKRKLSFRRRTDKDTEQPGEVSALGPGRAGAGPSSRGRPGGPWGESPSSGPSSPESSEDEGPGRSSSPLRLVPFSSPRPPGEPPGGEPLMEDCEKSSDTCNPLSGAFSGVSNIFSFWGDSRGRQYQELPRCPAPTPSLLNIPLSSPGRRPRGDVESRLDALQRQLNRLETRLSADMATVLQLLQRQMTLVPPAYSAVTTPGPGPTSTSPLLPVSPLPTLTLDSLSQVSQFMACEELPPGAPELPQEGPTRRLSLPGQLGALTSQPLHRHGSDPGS

| SMILES | hERG current change (%, negative = inhibition) at 10uM |
| --- | --- |
| Br.C=CCn1c(C)csc1=Nc1ccccc1C | 4.02% |
| CSc1ccc(/C=C(\C#N)C(=O)NC2CCCCC2C)cc1 (centres unmarked) | -21.7% |
| N#Cc1c(C(F)(F)F)cc(-c2ccccc2)nc1SCC(=O)N1CCOCC1 | -8.28% |
| O=[N+]([O-])c1cc(-c2nnc(N3CCOCC3)c3ccccc23)ccc1N1CCOCC1 | -40.3% |
| Cn1c(=O)[nH]c(=O)c2c1nc(SCC(=O)O)n2Cc1ccccc1 | -5.45% |
| CC1CC(OC(=O)c2ccccc2)(c2ccccc2)C(C)CN1C (centres unmarked) | -8.66% |
| CCOc1ccc(NC(=O)CN2CCN(CC(=O)Nc3cc(OC)cc(OC)c3)CC2)cc1 | -74.9% |
| CCOc1ccc(NS(=O)(=O)c2ccc(C(=O)NC3CCN(Cc4ccccc4)CC3)cc2)cc1 | 3.07% |
| O=C(NS(=O)(=O)Nc1ccc(Cl)cc1)c1c[nH]c2ccccc12 | 23.2% |
| COc1cc(O)sc1C=Nc1ccc(Cl)cc1 | 4.72% |
| CC1(C)CC(=O)C(N=Nc2ccc(F)cc2)=C(O)C1 | -4.21% |
| CCC(C)(C)n1nnnc1C(c1ccccc1F)N1CCN(C(=O)c2ccco2)CC1 (centres unmarked) | -13.9% |
| Cc1ccc(-c2nnc(N3CCN(C(=O)c4cccs4)CC3)c3ccccc23)cc1 | -65.4% |
| O=C(CCc1ccccc1)OCCOC(=O)CCc1ccccc1 | 22.1% |
| COc1ccc(-n2c(C)nc3cc(C(=O)N4CCOCC4)ccc32)cc1 | -14.1% |
| COc1ccccc1CCC(=O)OCC(=O)c1c(N)n(CC(C)C)c(=O)n(C)c1=O | -70.3% |
| COc1cccc(CNC(=O)CCC2CCCN(C(=O)c3ccc(OC)c(F)c3)C2)c1 (centres unmarked) | -9.79% |
| COc1cc(C(=O)Nc2ccc3c(c2)OCO3)ccc1-n1cnnn1 | -15.6% |
| Cc1cccc(-c2nnc(SCC(=O)Nc3cc(C)on3)n2C)c1 | 1.68% |
| Cc1cc(C(F)(F)F)nn1C(=O)c1cccnc1Cl | -5.15% |
| COc1cc(C(=O)Nc2ccc(Br)cc2C(=O)c2ccccc2)cc(OC)c1OC | 12.4% |

| SMILES | hERG current change (%, negative = inhibition) at 10uM |
| --- | --- |
| Cc1cc(OCC(=O)NCc2ccncc2)c2c(C)cc(=O)oc2c1 | -30.1% |
| CCN(CC)CC(O)Cn1c(-c2cccc(Cl)c2)nc2cc(C)c(C)cc21 (centres unmarked) | -62.8% |
| CCOc1ccc(N2CC(O)(c3cccs3)[N+]3=C2CCCC3)cc1.[Br-] (centres unmarked) | -69.7% |
| OCCNc1nc(N2CCCC2)nc(N2CCCC2)n1 | -2.85% |
| Cl.NS(=O)(=O)c1ccc(CCNCc2cc(Cl)ccc2OCc2ccccc2)cc1 | -74.5% |
| COc1ccc(C(=O)Nc2nc(C)c(C(C)=O)s2)cc1S(=O)(=O)N1CCOCC1 | 0.765% |
| CN(C(=O)c1cccnc1)c1nnc(-c2cccnc2)s1 | 14.4% |
| COC(=O)[C@@H](NC(=O)NCc1ccco1)C(C)C | 2.75% |
| Cc1ccccc1N1CC(O)(c2cccs2)[N+]2=C1CCCC2.[Br-] (centres unmarked) | -25.9% |
| O=C(c1ccccc1)c1cc([N+](=O)[O-])ccc1N1CCCC1 | -12% |
| O=C(CCN1C(=O)C2C3CCC(C3)C2C1=O)OCC(=O)c1ccc(Cl)cc1 (centres unmarked) | -53.2% |
| CC1CCC(C(C)C)C(OC(=O)Cn2c(-c3ccc(Cl)cc3)[n+](C)c3ccccc32)C1.[Cl-] (centres unmarked) | -82.9% |
| O=C1CC(c2ccccc2)CC(=O)C1CS(=O)(=O)c1ccccc1 (centres unmarked) | 18.1% |
| CCCn1cnc2cc(NCc3cccc(OC)c3O)ccc21 | -29.3% |
| O=C(C[n+]1cnn(CC(=O)c2ccc(Cl)cc2Cl)c1)c1ccc([N+](=O)[O-])cc1.[Br-] | -73.3% |
| CCOC(=O)/C=c1\s/c(=C\c2c(OC)ccc3ccccc23)c(=O)n1CC(=O)NCC1CCCO1 (centres unmarked) | 2.13% |
| Cc1cc(C(=O)NNC(=O)c2ccc(Cl)cc2)c2ccccc2n1 | 0.225% |
| COCCn1c(-c2ccc(C#N)cc2)nc2c1c(=O)[nH]c(=O)n2Cc1ccccc1 | -33.9% |
| Cc1ccccc1/C=C1\Sc2ccc(C(=O)N3CCN(c4ccccn4)CC3)cc2N(C)C1=O | -26.1% |
| CCCCCCc1cc2cc(C(=O)NCc3ccccc3)c(=N)oc2cc1O | 5.76% |
| N#C/C(=N\[O-])c1nc(-c2ccccc2)cs1.[K+] | -8.69% |

| SMILES | hERG current change (%, negative = inhibition) at 10uM |
| --- | --- |
| CC(=NC1CC1)c1c(-c2ccccc2)[nH]n(-c2nc3ccccc3s2)c1=O | 9.63% |
| CCOc1ccc(C(=O)N2CCN(CCc3ccccc3)CC2)cc1OCC | -78.8% |
| Cc1ccc(OCC(O)CN2CCOCC2)c(C)c1.Cl (centres unmarked) | 20.2% |
| CCn1nc(C(=O)N2CCc3ccccc3C2)c2ccccc2c1=O | -13.6% |
| CC(C)CCNC(=O)C(c1ccncc1)N(Cc1cccs1)C(=O)Cn1nnc(-c2ccc(F)cc2)n1 (centres unmarked) | -8.51% |
| C=CCNC(=O)C1CC2Cn3c(nc4cc(Cl)c(Cl)cc43)C2N1C (centres unmarked) | -35.4% |
| COC(=O)CN1C(=O)[C@H]2[C@@H](c3ccc(C)o3)N3C(=O)CN(Cc4ccccn4)C(=O)[C@@]3(Cc3ccccc3)[C@H]2C1=O | 21.5% |
| Cc1ccccc1OCc1nc2ccccc2c(=O)n1/N=C/c1cn[nH]c1-c1ccc(Br)cc1 | 15.8% |
| COc1ccc(C2c3ccc(O)cc3Oc3ncn4nc(-c5ccco5)nc4c32)cc1OC (centres unmarked) | 22.8% |
| Cc1cc(C=C(C#N)C#N)ccc1N1CCCC1 | -65% |
| COCCNC(=O)Nc1ccc2c(c1)N(C)C(=O)CS2 | 11.5% |
| CC(C)(C)c1nnc(NC(=O)c2cc(-c3ccccc3)nc3ccccc23)s1 | 17.3% |
| Cc1cccc(OCC(=O)Nc2ccc3c(c2)nc(CCN2CCN(C)CC2)n3C)c1 | -37.1% |
| Cn1c(O)c(N=Nc2ccc(S(=O)(=O)N3CCOCC3)cc2)c(=O)n(C)c1=O | 10.8% |
| COc1ccc(C2=NOC(C)(c3nnc(-c4ccccc4)o3)C2)cc1 (centres unmarked) | -58.3% |
| COc1ccc(C(=O)COC(=O)Cc2n[nH]c(=O)c3ccccc23)c(OC)c1 | 16.7% |
| O=C(COc1ccc(Cl)cc1)Nc1ccc(C(=O)NCc2cccnc2)cc1 | -36.8% |
| COc1ccc(/C=C(/NC(=O)c2ccccc2)C(=O)NCc2ccco2)cc1 | 27% |
| CCOc1ccccc1NC(=O)C(C)CC (centres unmarked) | -6.76% |
| CC(C(=O)Nc1ccc(C#N)cc1)N(C)Cc1cccs1 (centres unmarked) | -56.7% |
| CCN(CC)CCNC(=S)NC(=O)c1cn(-c2ccccc2)nc1-c1ccc(OC)cc1 | -27.3% |

| SMILES | hERG current change (%, negative = inhibition) at 10uM |
| --- | --- |
| CCN1CCN(CCC(=O)Nc2ccc(Br)cc2)CC1.Cl | -24.4% |
| COc1ccccc1-n1c(SCC(=O)NC2CCS(=O)(=O)C2)nc2ccccc2c1=O (centres unmarked) | -3.39% |
| Cc1ccc(NS(=O)(=O)c2ccc(C(=O)N3CC(C)OC(C)C3)cc2)cc1 (centres unmarked) | 14.2% |
| Cc1ccc(C2=NN(CC(=O)NCCN(C)C)C(=O)CC2)cc1 | -44.9% |
| CC1CC(=O)N(CC(=O)Nc2cccc(F)c2)c2ccccc2S1(=O)=O (centres unmarked) | -4.3% |
| COc1ccc(CN2CCC(n3nccc3NC(=O)CCCc3ccccc3)CC2)cc1C | -93.3% |
| COCCN1CN(S(=O)(=O)c2ccc(Cl)cc2)c2nc3ccccc3nc21 | -75.9% |
| CCN(CC)CCCn1c(=S)[nH]c2ccccc2c1=O | -25.7% |
| COc1ccc(-n2c(Cc3cccc([N+](=O)[O-])c3)nc3ccccc3c2=O)cc1 | -69.4% |
| Cc1cccc(N2CC(O)(c3cccs3)[N+]3=C2CCCC3)c1C.[Br-] (centres unmarked) | -43.5% |
| Cc1cc(=O)cc(C)n1-c1ccc(Br)cc1 | 12.1% |
| CN1CCN(NC(=O)c2cc(-c3cccc(Cl)c3)nc3ccccc23)CC1 | -35.9% |
| COc1ccc(-c2cnnn2-c2ccc(NC(=O)/C=C/c3ccc(OC)c(OC)c3)cc2)cc1 | -5.92% |
| COc1ccc(-n2c(SCC(=O)Nc3ccc4c(c3)OCO4)nc3c(c2=O)SCC3)cc1 | -10.9% |
| O=C(NNC1=Nc2cccc3cccc1c23)c1ccc(Br)cc1 | 4.78% |
| CCOC(=O)C1CCN(C(=O)CSc2ccccc2)CC1 | -20.3% |
| CN1CCCN(C(=O)c2cc(-c3cccc4ccccc34)nc3ccccc23)CC1.Cl | -59.4% |
| COCc1cc(=O)[nH]c(Nc2nc3ccc(C)cc3o2)n1 | -10.3% |
| CN(C)S(=O)(=O)c1cccc(NC(=O)c2cccc(S(=O)(=O)N3CCc4ccccc43)c2)c1 | -4.62% |
| COc1ccc(S(=O)(=O)N[C@@H](Cc2ccccc2)C(=O)N2CC[C@@]3(O)CCCC[C@H]3C2)cc1 | -14.9% |
